{
  "source": "paper PMC5349851",
  "about": "“Combinatorial bZIP dimers display complex DNA-binding specificity landscapes”",
  "experiment_in_all_cases": "SELEX-seq (CSI, HT-SELEX, round 3); SELEX-seq: 1x PBS (10 mM phosphate, 137 mM NaCl, 2.7 mM KCl) pH 7.6, 2.5 mM DTT, 50 ng/ul poly dI-dC, 0.1% BSA, 50 nM biotinylated bZIP (1:3 with partner for heterodimers), 100 nM library, room temperature, 1 h, 3 rounds; high values mean tight binding",
  "details_in_all_cases": "protein: recombinant;recombinant; copies: 1;1; dsDNA, one strand shown",
  "key": {"ATF3;CEBPG": {"molecular_target": "T1, ATF3;CEBPG (Homo sapiens;Homo sapiens, UniProt P18847;P53567 77-150;52-130, |)", "T1 sequence 1": "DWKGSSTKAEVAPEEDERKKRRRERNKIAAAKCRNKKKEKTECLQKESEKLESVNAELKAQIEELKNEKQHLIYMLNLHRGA", "T1 sequence 2": "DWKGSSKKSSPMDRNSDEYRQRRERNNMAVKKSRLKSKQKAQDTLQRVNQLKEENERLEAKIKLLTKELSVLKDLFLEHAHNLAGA"}, "ATF3;CEBPA": {"molecular_target": "ATF3;CEBPA (Homo sapiens;Homo sapiens, UniProt P18847;P49715 77-150;273-345, |)"}, "JUN;CEBPA": {"molecular_target": "JUN;CEBPA (Homo sapiens;Homo sapiens, UniProt P05412;P49715 243-316;273-345, |)", "sequence (P05412 other isoform, or with tags, fused parts or gaps |, chain 1 of 2)": "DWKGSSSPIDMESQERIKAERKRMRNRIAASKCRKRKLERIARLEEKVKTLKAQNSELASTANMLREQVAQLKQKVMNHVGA", "sequence (P49715 other isoform, or with tags, fused parts or gaps |, chain 2 of 2)": "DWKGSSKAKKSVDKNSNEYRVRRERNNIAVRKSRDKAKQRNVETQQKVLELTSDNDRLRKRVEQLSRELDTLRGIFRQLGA"}, "BATF3;CEBPG": {"molecular_target": "T2, BATF3;CEBPG (Homo sapiens;Homo sapiens, UniProt Q9NR55;P53567 26-99;52-130, |)", "T2 sequence 1": "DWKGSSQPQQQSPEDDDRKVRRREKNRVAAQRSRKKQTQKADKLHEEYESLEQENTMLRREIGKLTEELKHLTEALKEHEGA", "T2 sequence 2": "T1 sequence 2"}, "BATF3;CEBPA": {"molecular_target": "BATF3;CEBPA (Homo sapiens;Homo sapiens, UniProt Q9NR55;P49715 26-99;273-345, |)", "sequence (P49715 other isoform, or with tags, fused parts or gaps |)": "as the sequence (P49715 other isoform, or with tags, fused parts or gaps |, chain 2 of 2) above"}, "ATF3;ATF3": {"molecular_target": "T3, ATF3;ATF3 (Homo sapiens;Homo sapiens, UniProt P18847;P18847 77-150;77-150, |)", "T3 sequence 1": "T1 sequence 1", "T3 sequence 2": "T1 sequence 1"}, "JUNB;CEBPA": {"molecular_target": "JUNB;CEBPA (Homo sapiens;Homo sapiens, UniProt P17275;P49715 259-332;273-345, |)", "sequence (P17275 other isoform, or with tags, fused parts or gaps |, chain 1 of 2)": "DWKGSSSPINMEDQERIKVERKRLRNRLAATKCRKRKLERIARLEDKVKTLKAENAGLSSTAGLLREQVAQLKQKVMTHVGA", "sequence (P49715 other isoform, or with tags, fused parts or gaps |, chain 2 of 2)": "as the sequence (P49715 other isoform, or with tags, fused parts or gaps |, chain 2 of 2) above"}, "BATF;CEBPG": {"molecular_target": "T4, BATF;CEBPG (Homo sapiens;Homo sapiens, UniProt Q16520;P53567 17-90;52-130, |)", "T4 sequence 1": "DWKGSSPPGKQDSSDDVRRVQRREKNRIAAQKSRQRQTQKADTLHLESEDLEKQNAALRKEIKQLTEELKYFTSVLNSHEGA", "T4 sequence 2": "T1 sequence 2"}, "JUN;CEBPG": {"molecular_target": "JUN;CEBPG (Homo sapiens;Homo sapiens, UniProt P05412;P53567 243-316;52-130, |)"}, "FOSL1;CEBPG": {"molecular_target": "T5, FOSL1;CEBPG (Homo sapiens;Homo sapiens, UniProt P15407;P53567 96-169;52-130, |)", "T5 sequence 1": "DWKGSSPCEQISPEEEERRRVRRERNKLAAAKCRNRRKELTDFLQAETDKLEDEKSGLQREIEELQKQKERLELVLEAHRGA", "T5 sequence 2": "T1 sequence 2"}},
  "data": [
    {"sequence": "CCTGACGTCA", "values": [
      {"measurement": "binding signal", "setting": "ATF3;CEBPG", "value": "0.0196 relative CSI intensity (max = 1)"},
      {"measurement": "binding signal", "setting": "ATF3;CEBPA", "value": "0.18 relative CSI intensity (max = 1)"},
      {"measurement": "binding signal", "setting": "JUN;CEBPA", "value": "0.00973 relative CSI intensity (max = 1)"},
      {"measurement": "binding signal", "setting": "BATF3;CEBPG", "value": "0.00277 relative CSI intensity (max = 1)"},
      {"measurement": "binding signal", "setting": "BATF3;CEBPA", "value": "0.00253 relative CSI intensity (max = 1)"},
      {"measurement": "binding signal", "setting": "ATF3;ATF3", "value": "0.0945 relative CSI intensity (max = 1)"},
      {"measurement": "binding signal", "setting": "JUNB;CEBPA", "value": "0.00467 relative CSI intensity (max = 1)"},
      {"measurement": "binding signal", "setting": "BATF;CEBPG", "value": "0.0162 relative CSI intensity (max = 1)"}
    ]},
    {"sequence": "ATGACGCAAT", "values": [
      {"measurement": "binding signal", "setting": "ATF3;CEBPG", "value": "1 relative CSI intensity (max = 1)"},
      {"measurement": "binding signal", "setting": "ATF3;CEBPA", "value": "0.754 relative CSI intensity (max = 1)"},
      {"measurement": "binding signal", "setting": "JUN;CEBPG", "value": "1 relative CSI intensity (max = 1)"},
      {"measurement": "binding signal", "setting": "JUN;CEBPA", "value": "0.7 relative CSI intensity (max = 1)"},
      {"measurement": "binding signal", "setting": "BATF3;CEBPG", "value": "0.954 relative CSI intensity (max = 1)"},
      {"measurement": "binding signal", "setting": "BATF3;CEBPA", "value": "0.595 relative CSI intensity (max = 1)"},
      {"measurement": "binding signal", "setting": "ATF3;ATF3", "value": "0.0322 relative CSI intensity (max = 1)"},
      {"measurement": "binding signal", "setting": "JUNB;CEBPA", "value": "1 relative CSI intensity (max = 1)"},
      {"measurement": "binding signal", "setting": "BATF;CEBPG", "value": "0.678 relative CSI intensity (max = 1)"},
      {"measurement": "binding signal", "setting": "FOSL1;CEBPG", "value": "1 relative CSI intensity (max = 1)"}
    ]},
    {"sequence": "ATGATGCAAT", "values": [
      {"measurement": "binding signal", "setting": "ATF3;CEBPG", "value": "0.538 relative CSI intensity (max = 1)"},
      {"measurement": "binding signal", "setting": "ATF3;CEBPA", "value": "0.655 relative CSI intensity (max = 1)"},
      {"measurement": "binding signal", "setting": "JUN;CEBPG", "value": "0.445 relative CSI intensity (max = 1)"},
      {"measurement": "binding signal", "setting": "JUN;CEBPA", "value": "0.679 relative CSI intensity (max = 1)"},
      {"measurement": "binding signal", "setting": "BATF3;CEBPG", "value": "0.78 relative CSI intensity (max = 1)"},
      {"measurement": "binding signal", "setting": "BATF3;CEBPA", "value": "0.725 relative CSI intensity (max = 1)"},
      {"measurement": "binding signal", "setting": "ATF3;ATF3", "value": "0.00513 relative CSI intensity (max = 1)"},
      {"measurement": "binding signal", "setting": "JUNB;CEBPA", "value": "0.927 relative CSI intensity (max = 1)"},
      {"measurement": "binding signal", "setting": "BATF;CEBPG", "value": "0.553 relative CSI intensity (max = 1)"},
      {"measurement": "binding signal", "setting": "FOSL1;CEBPG", "value": "0.498 relative CSI intensity (max = 1)"}
    ]},
    {"sequence": "ATGACGGAAT", "values": [
      {"measurement": "binding signal", "setting": "ATF3;CEBPG", "value": "0.0128 relative CSI intensity (max = 1)"},
      {"measurement": "binding signal", "setting": "ATF3;CEBPA", "value": "0.105 relative CSI intensity (max = 1)"},
      {"measurement": "binding signal", "setting": "JUN;CEBPG", "value": "0.0184 relative CSI intensity (max = 1)"},
      {"measurement": "binding signal", "setting": "JUN;CEBPA", "value": "0.00425 relative CSI intensity (max = 1)"},
      {"measurement": "binding signal", "setting": "BATF3;CEBPG", "value": "0.00179 relative CSI intensity (max = 1)"},
      {"measurement": "binding signal", "setting": "ATF3;ATF3", "value": "0.00639 relative CSI intensity (max = 1)"},
      {"measurement": "binding signal", "setting": "JUNB;CEBPA", "value": "0.00413 relative CSI intensity (max = 1)"},
      {"measurement": "binding signal", "setting": "BATF;CEBPG", "value": "0.00661 relative CSI intensity (max = 1)"}
    ]},
    {"sequence": "ATGACGTCAT", "values": [
      {"measurement": "binding signal", "setting": "ATF3;CEBPG", "value": "0.268 relative CSI intensity (max = 1)"},
      {"measurement": "binding signal", "setting": "ATF3;CEBPA", "value": "1 relative CSI intensity (max = 1)"},
      {"measurement": "binding signal", "setting": "JUN;CEBPG", "value": "0.705 relative CSI intensity (max = 1)"},
      {"measurement": "binding signal", "setting": "JUN;CEBPA", "value": "1 relative CSI intensity (max = 1)"},
      {"measurement": "binding signal", "setting": "BATF3;CEBPG", "value": "0.108 relative CSI intensity (max = 1)"},
      {"measurement": "binding signal", "setting": "BATF3;CEBPA", "value": "0.0986 relative CSI intensity (max = 1)"},
      {"measurement": "binding signal", "setting": "ATF3;ATF3", "value": "1 relative CSI intensity (max = 1)"},
      {"measurement": "binding signal", "setting": "JUNB;CEBPA", "value": "0.0515 relative CSI intensity (max = 1)"},
      {"measurement": "binding signal", "setting": "BATF;CEBPG", "value": "0.12 relative CSI intensity (max = 1)"},
      {"measurement": "binding signal", "setting": "FOSL1;CEBPG", "value": "0.43 relative CSI intensity (max = 1)"}
    ]},
    {"sequence": "ATGACGTAAT", "values": [
      {"measurement": "binding signal", "setting": "ATF3;CEBPG", "value": "0.53 relative CSI intensity (max = 1)"},
      {"measurement": "binding signal", "setting": "ATF3;CEBPA", "value": "0.606 relative CSI intensity (max = 1)"},
      {"measurement": "binding signal", "setting": "JUN;CEBPG", "value": "0.246 relative CSI intensity (max = 1)"},
      {"measurement": "binding signal", "setting": "JUN;CEBPA", "value": "0.286 relative CSI intensity (max = 1)"},
      {"measurement": "binding signal", "setting": "BATF3;CEBPG", "value": "0.306 relative CSI intensity (max = 1)"},
      {"measurement": "binding signal", "setting": "BATF3;CEBPA", "value": "0.226 relative CSI intensity (max = 1)"},
      {"measurement": "binding signal", "setting": "ATF3;ATF3", "value": "0.196 relative CSI intensity (max = 1)"},
      {"measurement": "binding signal", "setting": "JUNB;CEBPA", "value": "0.144 relative CSI intensity (max = 1)"},
      {"measurement": "binding signal", "setting": "BATF;CEBPG", "value": "0.22 relative CSI intensity (max = 1)"},
      {"measurement": "binding signal", "setting": "FOSL1;CEBPG", "value": "0.318 relative CSI intensity (max = 1)"}
    ]}
  ]
}
